RE007 growth inh: less growth of the S. pombe RE007 Vpr strain | S. pombe RE007 Vpr strain, BacTiter-Glo ATP luminescence, 24 h | AID 651644 | Potency, µM (highest dose often 92.2 µM), without a hit: at the top dose activity change, negative = less growth, actives largely listed as inhibitors | actives 0.21% (n = 360,000); active means well fitted falling curve with a large enough effect; inconclusive means small, poorly fitted or top-dose-only effect; inactive means no such curve, though single readings can be large or run the other way; further: on the % scale 0 is the no-effect control and ±100 the full control effect; nearly all actives have a fitted effect of over 50% in size
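Fission yeast strain RE007, carrying one chromosomally integrated HIV-1 vpr copy, was seeded at OD 0.01 in PMG+AL medium with 23 nL pinned compound. After 24 h at 30 °C and 99% humidity, viability was read by BacTiter-Glo luminescence.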
Pf growth 48h: inhibits P. falciparum growth in the first generation, 48 h. P. falciparum luciferase growth in erythrocytes, 48 h. Potency, µM (highest dose often 28.7 µM), for the others: at the top dose activity change, negative = inhibition, actives largely listed as inhibitors. actives 5.9% (n = 310,000). AID 504832; active means well fitted inhibition curve with a large enough effect; inconclusive means small, poorly fitted or top-dose-only effect, or another doubt; inactive means no such curve, though single readings can be large or run the other way; further: on the % scale 0 is the no-effect control and ±100 the full control effect
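First compound was added to culture medium, then infected red cells at 0.1% parasitemia and 2% hematocrit (final). After incubation at 37 C under 5% CO2, luciferase detection reagent was dispensed and light output recorded.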
NS1 inh: inhibitors of influenza NS1 protein function. Potency, µM (top dose mostly 46.1 µM), for inactives: at the highest dose activity, positive = more growth. actives 0.4% (n = 270,000); further: actives are rising curves; nearly all actives have a fitted effect of over 50% in size
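A cell-based growth assay was used: compounds that relieve NS1-induced slow growth of budding yeast raise OD600. Assay medium was yeast nitrogen base with ammonium sulphate and -URA supplement, pH 6.0, with 2% galactose.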
Pf growth 96h: P. falciparum growth inhibition at 96 hour, primary screen for plastid delayed-death inhibitors; actives 6.9% (n = 320,000); P. falciparum luciferase reporter growth, 96 h; Potency, µM (series often up to 28.7 µM), inactives show top-dose activity change, negative = inhibition, actives largely listed as inhibitors; active means well fitted inhibition curve with a large enough effect; inconclusive means small, poorly fitted or top-dose-only effect, or another doubt; inactive means no such curve, though single readings can be large or run the other way; further: on the % scale 0 is the no-effect control and ±100 the full control effect
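Two parasite generations (96 h, 37 C, 5% CO2) of compound exposure in infected erythrocytes (0.05% parasitemia, 2% hematocrit). Luciferase-reporter P. falciparum; decreased luminescence indicates inhibited growth, aimed at apicoplast-acting delayed death.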
SARS PLP yeast: blocks SARS-CoV papain-like protease in a yeast assay; S. cerevisiae expressing SARS-CoV PLpro, growth rescue; Potency, µM (highest dose often 32.9 µM), inactives show at the highest dose activity, positive = growth rescue, most hits filed as activators; actives 0.19% (n = 330,000); further: 0% is about no effect; nearly all actives have a fitted effect of over 55% in size
Starred values were filed as active, the others as inactive; ? = inconclusive; . = not tested or not shown; [ ] = remark or other dose. The list is not random: actives were taken first. Their share in the collection is about 9.5%. Unless noted, the call rests on the fitted dose curve. Potency means the concentration at half of the fitted maximal effect.

SMILES | RE007 growth inh | Pf growth 48h | NS1 inh | Pf growth 96h | SARS PLP yeast
Cc1cccc(N2CCN(C(=O)CCCn3c(=O)c4cccn4c4cccnc43)CC2)c1C | 3% | ? | 4% | 12µM* | -14%
CCc1ccc2[nH]c3nc(C)cc(C)c3c(=O)c2c1 | 1% | 3.3µM* | -15% | 0% | -16%
NC(Cc1ccc(F)cc1)c1csc(Nc2nccc(C(F)(F)F)n2)n1 (stereo not drawn) | -26%[18.4 µM] | . | . | . | .
COP(=O)(OC)C(Nc1ccc(C)cc1)c1ccc(Br)cc1 (stereo not drawn) | -15% | . | . | . | .
O=C(/C=C/c1ccc(S(=O)(=O)N2CCOCC2)cc1)N1CCN(c2ccc(F)cc2)CC1 | 3% | 7.4µM* | 6% | ? | 1%
CCOc1ccc(OCCSc2ccc(S(=O)(=O)N3CCN(C)CC3)cn2)cc1 | 0% | ? | . | 15µM* | 10%
Cc1ccc(N(Cc2cc(=O)[nH]c3ccccc23)C(=O)CCl)c(C)c1 | 6% | 9.3µM* | -3% | 6.6µM* | -1%
CCC1CCCCN1C(=O)C(=O)c1cn(CC(=O)N(CC)CC)c2ccccc12 (stereo not drawn) | -17% | -17% | 14% | 10µM* | 18%
OC[C@H](S)CS | . | 1.5µM* | -36% | 0.6µM* | .
S=C(NCCc1ccccc1)NC1CC2CCC(C1)N2Cc1ccccc1 (stereo not drawn) | -10% | ? | 0% | -27% | 1%
Cc1cc(NC(=O)C(C)SCC(=O)Nc2ccccc2C(C)(C)C)no1 (stereo not drawn) | 14% | 13µM* | . | 15µM* | 14%
CCOC(=O)C1(CC2CC2)CCN(Cc2cnc(-c3ccccc3C)nc2)CC1 | -6% | 13µM* | -3% | ? | -1%
CSc1ccccc1OCc1cc(C(=O)NC2CCOC(C)(C)C2)no1 (stereo not drawn) | ? | -30% | 8% | ? | -6%
COc1ccc(C=O)cc1CN1CCCN(Cc2ccccc2F)S1(=O)=O | -2% | 16% | -10% | 25% | 0%
Cc1nn(C)c(C)c1CN(C)S(=O)(=O)c1ccc2ccccc2c1 | 5% | 13µM* | 8% | ? | 29%
COc1ccc2nc(C)cc(N/N=C/c3cccc(OC)c3O)c2c1 | -14% | 0.093µM* | -52% | -9% | -9%
C=C[C@@]1(C)C[C@H](OC(=O)CSC(C)(C)CNC(=O)[C@@H](N)C(C)C)[C@@]2(C)C(C)CC[C@@]3(CCC(=O)[C@@H]32)[C@H](C)[C@H]1O (stereo partly drawn) | . | 1.1µM* | . | -18% | .
CCCCCc1ccc(OCCCC[n+]2cccc(C)c2)c(CCCCC)c1 | ? | -9% | 1% | -19% | 0%
COc1ccc(/C=N/NC(=O)c2ccoc2C)cc1CN1CCN(c2ccc(F)cc2)CC1 | -7% | 9.3µM* | -5% | ? | 0%
COc1cc2c(cc1OC)/C(=C/C(=O)c1ccc(F)cc1)NCC2 | -13% | ? | 1% | 12µM* | -5%
CC(=O)Nc1ccc2c(c1)C(=Nc1ccc(C(=O)O)cc1)c1ccccc1-2 | . | . | -16% | . | .
C=C1C(=O)O[C@H]2C[C@@H](C)[C@@H]3C=CC(=O)[C@@]3(C)C[C@H]12 | -18% | 5.2µM* | -3% | 8.3µM* | -1%
Cc1ccc(CNC(=O)CN2C(=O)COc3ccc(S(=O)(=O)N4CCCCC4)cc32)o1 | 13% | 7% | 3% | -16% | 0%
Cc1nc(-c2cccnc2)sc1C(=O)N/N=C/c1ccccc1Cl | -24% | 9% | -2% | 17% | 1%
COc1cccc(C2(C)NC(=O)N(CC(=O)c3cc(C)n(C4CC4)c3C)C2=O)c1 (stereo not drawn) | -15% | ? | . | ? | 3%
SMILES | RE007 growth inh | Pf growth 48h | NS1 inh | Pf growth 96h | SARS PLP yeast
CC(C)(C)OC(=O)NCCCC[C@H](NC(=O)c1[nH]cnc1C(=O)N[C@@H](Cc1ccccc1)C(=O)OC(C)(C)C)C(=O)OC(C)(C)C | 6% | 2.9µM* | ? | 3.7µM* | 0%
CC(C)OC(=O)c1c2nc3ccccc3nc2n2c1[nH]c(=O)c1ccccc12 | . | 0% | -3% | 6.6µM* | -3%
Cc1ccccc1S(=O)(=O)NC(=O)C1(C)CCN1C(=O)Cc1cc(F)ccc1F (stereo not drawn) | 3%[18.4 µM] | . | . | . | .
CCOC(=O)C1CCN(c2nnc(N3CCCC3=O)s2)CC1 | -20% | 58% | 2% | 0.83µM* | 5%
COc1ccccc1CCC(=O)Nc1ccc(OC)c(S(=O)(=O)N2CCOCC2)c1 | 1% | -8% | . | ? | 1%
COc1ccc(CCN2CC(O)=C(c3nc(C)cs3)C2=N)cc1OC | -4% | -2% | 4% | 21% | 5%
CCCNC(=O)C1(C)CCCN(Cc2ccc(-c3ccccc3)o2)C1 (stereo not drawn) | -7% | . | . | . | .
Cc1cc2oc(=O)cc(Cn3nnc(-c4ccc(Cl)cc4)n3)c2cc1C(C)C | . | 12µM* | -2% | ? | -2%
CC(/C=C/c1ccccc1)=N\Nc1nc(C)cc(C)n1 | -15% | ? | -11% | 10µM* | ?
Cc1nc2sc(C(c3ccco3)N3CCN(C(c4ccccc4)c4ccccc4)CC3)c(O)n2n1 (stereo not drawn) | 6% | 1.7µM* | 10% | ? | -14%
COc1ccc(CN2CCNC(=O)C2CC(=O)N(C)Cc2nonc2C)c(F)c1 (stereo not drawn) | -21% | 8% | -1% | ? | 0%
Cc1c(/C=N/NC(=O)CNc2ccccc2)c2ccccn2c1C(=O)c1ccncc1 | -13% | ? | 18% | ? | 8%
Cc1cc(Nc2ccc(Br)cc2)n2nc(C)nc2n1 | 10% | 2.3µM* | -4% | ? | 4%
Cn1c(Cn2c(=O)sc3ccccc32)nnc1SCC(=O)Nc1ccc(Cl)cc1 | -6% | 2% | ? | 10µM* | ?
Cc1cc[n+](-c2ccccc2)c2ccccc12 | -8% | 12µM* | . | 1.7µM* | -7%
Oc1ccc(Br)cc1CNc1nccs1 | 2% | ? | -6% | ? | -4%
CO/N=C(/C(=O)N[C@@H]1C(=O)N2C(C(=O)O)=C(CSc3nc(C)c(CC(=O)O)s3)CS[C@H]12)c1csc(N)n1 | . | -6% | . | -17% | .
COc1ccccc1N1CCN(C(=O)C2CCCN(c3ncnc4c3nc3n4CCCCC3)C2)CC1 (stereo not drawn) | -5% | 9.3µM* | -5% | -20% | 20%
CN(Cc1ccccc1)C1CCCN(C(=O)c2ccc(Cl)s2)C1 (stereo not drawn) | -8% | 2% | -1% | ? | 20%
COc1cc(NC(=S)NCCC(c2ccccc2)c2ccccc2)cc(OC)c1 | 10% | 13µM* | 8% | ? | ?
c1ccc(COc2ncnc3c2ncn3CCCNCc2ccc3c(c2)OCO3)cc1 | -17% | . | . | . | .

Assay outcomes: PubChem BioAssay, National Center for Advancing Translational Sciences (NCATS)
